Measured values published in PubChem BioAssay AID720504 (National Center for Advancing Translational Sciences (NCATS), 2013).
The campaign covered roughly 360,000 compounds. About 10,000 (2.8%) were called active. About 4% were inconclusive and are not listed. The call rests on the fitted dose curve; in most records, active means well fitted inhibition curve with a large enough effect; inconclusive means small, poorly fitted or top-dose-only effect; inactive means flat fitted curve, though single readings scatter. The list comes from a sample in which actives are over-represented; it also holds similar structures and randomly drawn compounds.

biological target: Serine/threonine-protein kinase PLK1 (Homo sapiens) (UniProt P53350); assay: qHTS for Inhibitors of PLK1-PDB (polo-like kinase 1 - polo-box domain): Primary Screen; conditions: Plk1 PBD binding of FITC phosphopeptide, fluorescence polarization; further: nearly all actives have a fitted effect of over 65% in size; on max response, negative = inhibition: series mostly up to about 57 µM
On the % scale 0 is the no-effect control and ±100 the full control effect; potency means the concentration at half of the fitted maximal effect.

Chain of Serine/threonine-protein kinase PLK1 (Homo sapiens) (P53350 whole entry, looked up, the tested form may be a part): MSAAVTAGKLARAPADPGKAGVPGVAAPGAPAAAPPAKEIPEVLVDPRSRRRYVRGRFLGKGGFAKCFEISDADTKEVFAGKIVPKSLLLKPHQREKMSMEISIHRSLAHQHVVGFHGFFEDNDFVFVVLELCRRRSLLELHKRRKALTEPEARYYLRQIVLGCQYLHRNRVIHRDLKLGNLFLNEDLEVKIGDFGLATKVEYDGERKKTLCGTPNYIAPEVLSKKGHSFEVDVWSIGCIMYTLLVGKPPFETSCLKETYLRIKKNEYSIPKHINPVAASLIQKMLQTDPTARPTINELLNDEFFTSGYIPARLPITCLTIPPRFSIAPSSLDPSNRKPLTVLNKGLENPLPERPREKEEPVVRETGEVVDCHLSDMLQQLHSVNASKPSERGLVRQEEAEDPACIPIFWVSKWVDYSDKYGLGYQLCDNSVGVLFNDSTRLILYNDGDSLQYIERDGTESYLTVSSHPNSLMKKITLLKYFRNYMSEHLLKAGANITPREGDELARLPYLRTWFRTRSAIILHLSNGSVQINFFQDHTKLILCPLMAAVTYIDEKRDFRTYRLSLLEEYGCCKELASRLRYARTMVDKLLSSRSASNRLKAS

SMILES | max response, negative = inhibition | Potency
CC1(C(=O)NS(=O)(=O)Cc2cccc(Cl)c2)CCN1C(=O)Cc1ccc(Cl)cc1Cl (stereo not drawn) | -4.29% (inactive) | –
O=C(C[C@H]1C[C@H]2c3cc(NS(=O)(=O)c4ccc(F)cc4)ccc3O[C@H]2[C@H](CO)O1)NCc1cc(F)ccc1F | -5.98% (inactive) | –
Nc1ncnc2c1ncn2[C@@H]1O[C@H](CNC(=O)[C@H](N)Cc2cccnc2)[C@@H](O)[C@H]1O | -2.93% (inactive) | –
Cc1cccc(C)c1Cn1c(C)c(C(=O)NCc2cccc(Cl)c2)sc1=O | -19.8% (inactive) | –
C[C@H](CO)N1C[C@H](C)[C@H](CN(C)C(=O)c2ccncc2)OCc2ccccc2-c2c(n(C)c3ccccc23)C1=O | -5.78% (inactive) | –
Cc1cccc(C)c1NC(=O)CN1CCN(c2ccc(F)cc2)CC1 | -2.75% (inactive) | –
COCCCN1C(=O)C(CC(=O)NCc2cccs2)CC(C(=O)N2CCOCC2)=C1C (stereo not drawn) | -4.29% (inactive) | –
COc1ccc(CC(N)c2csc(NC(=O)Cc3ccccc3)n2)cc1 (stereo not drawn) | -4.52% (inactive) | –
COc1ccc(CC(=O)NCC(=O)N/N=C/c2cc(Br)ccc2OC)cc1 | 0.444% (inactive) | –
O=C(NCc1cccnc1)Nc1ccccc1F | -0.233% (inactive) | –
COc1ccc(N2c3ccccc3CN(Cc3ccccc3)[C@@H](C)[C@H]2Cc2ccc(-c3ccccc3)cc2)cc1 | 3.32% (inactive) | –
CCCn1c(=S)[nH]c2ccc(C(F)(F)F)cc21 | – | 10.6 µM (active)
CCCCNC(=O)C1CCC(CNS(=O)(=O)c2ccc(NC(C)=O)cc2)CC1 (stereo not drawn) | -1.34% (inactive) | –
CC1=NN(c2ccc(Cl)c(C(=O)O)c2)C(=O)/C1=C/c1ccc(-c2ccccc2[N+](=O)[O-])o1 | – | 0.844 µM (active)
Cc1cccc(N2CCN(C(=O)c3ccccc3NC(=O)C3CCCCC3C(=O)O)CC2)c1 (stereo not drawn) | -5.42% (inactive) | –
COc1cc(C=C(OC(C)=O)c2ccc3c(c2)OCO3)cc(OC)c1OC | -7.84% (inactive) | –
Cc1[nH][nH]c(=O)c1C(c1ccc(-c2ccc(Cl)cc2)o1)c1c(C)[nH][nH]c1=O | – | 26.7 µM (active)
CSCCC(c1nnnn1Cc1ccccc1)N1CCN(C/C=C/c2ccccc2)CC1 (stereo not drawn) | -5.15% (inactive) | –
CCCNC(=O)c1cc(C2CCCCN2S(=O)(=O)c2ccc(C#N)cc2)on1 (stereo not drawn) | 6.75% (inactive) | –
Cc1cc(C)c(NC(=S)N2CCCC2C(=O)O)c(C)c1 (stereo not drawn) | – | 6.7 µM (active)

SMILES | max response, negative = inhibition | Potency
COc1ccc(-c2cc(C(=O)N/N=C/c3cccnc3)c3ccccc3n2)c(OC)c1 | 1.56% (inactive) | –
CC(=O)N1CCc2c(sc(NC(=O)CCS(=O)(=O)c3ccccc3)c2C#N)C1 | -11.3% (inactive) | –
COC(=O)C[C@@H]1C=C[C@@H](NS(=O)(=O)c2cccc(OC)c2)[C@@H](CO)O1 | -1.82% (inactive) | –
O=C(NN=Cc1ccc([N+](=O)[O-])cc1)C1CC1 | -0.264% (inactive) | –
N#CCSc1ccccc1NC(=O)CN1C(=O)NC(CCc2ccccc2)C1=O (stereo not drawn) | 1.14% (inactive) | –
O=C(O)c1ccc2c(=O)n3c(nc2c1)/C(=C/c1ccc(OC(F)F)cc1OC(F)F)CC3 | – | 10.6 µM (active)
CN(Cc1ccc(C(F)(F)F)cc1)C(=O)[C@H]1O[C@@H](n2cnc3c(N)ncnc32)[C@H](O)[C@@H]1O | -3.67% (inactive) | –
CC(C)CC1C(=O)N(Cc2cn(Cc3ccco3)nn2)CCS(=O)(=O)N1Cc1ccc(-c2ccc(Cl)c(Cl)c2)cc1 (stereo not drawn) | -13.6% (inactive) | –
COc1ccc(C(C#N)=C2C=CC(=NO)c3ccccc32)cc1 | -0.254% (inactive) | –
NS(=O)(=O)c1ccc(CCNC(=O)CN2C(=O)c3ccccc3S2(=O)=O)cc1 | -4.84% (inactive) | –
CCOC1=C2[C@@H](CN(S(=O)(=O)c3ccc(C)cc3)[C@H]2c2ccccc2F)[C@H]2C(=O)N(Cc3ccccc3)C(=O)[C@H]2C1 | -14.5% (inactive) | –
Cc1ccc(-c2c(N)nc3ncccn23)cc1 | 2.55% (inactive) | –
COc1ccc(C=C2CCC3C(CCCC34OCCO4)C2=O)cc1 (stereo not drawn) | -14.1% (inactive) | –
CCN1C(=O)N[C@@H](c2ccccc2)C(C(=O)OC)=C1C | -12.3% (inactive) | –
COCOc1cccc(CN2CCC(C)(Oc3ccc(SC)cc3)C2)c1 (stereo not drawn) | -0.463% (inactive) | –
O=C(CSc1cccc[n+]1[O-])c1ccc(-c2ccccc2)cc1 | – | 23.8 µM (active)
Cc1cc(C)n(-c2nc(O)cc(=O)[nH]2)n1 | -2.57% (inactive) | –
O=C(COc1ccccc1)Nc1ccc(N2CCN(C(=O)c3cccs3)CC2)cc1 | – | 26.7 µM (active)
CCc1nc2ccc(C(=O)N(C)CCN(C)C)cn2c1N(CC)CCOC | -14.3% (inactive) | –
CC(C)c1cc(Cn2c3ccccc3c(=O)n2C(C)Cn2cc(C3CC3)nn2)on1 (stereo not drawn) | -4.91% (inactive) | –

SMILES | max response, negative = inhibition | Potency
Cc1ccc(-c2nn(-c3ccccc3)cc2C(=O)NC2CCC(O)CC2)cc1 (stereo not drawn) | 6.03% (inactive) | –
Nc1c(C(=O)O)cnn1-c1ccccc1 | – | 23.8 µM (active)
CNC(=S)Nc1ccc([N+](=O)[O-])cc1 | -17.5% (inactive) | –
CN(C)c1ccnc2sc(C(=O)c3ccccc3)c(N)c12 | – | 29.9 µM (active)
COc1cc(C(=O)N2CCN(C3CCC(C)CC3)CC2)cc(OC)c1OC (stereo not drawn) | -10% (inactive) | –
Cc1c(NC(=O)COC(=O)/C=C/c2cccc(F)c2)c(=O)n(-c2ccccc2)n1C | -2.07% (inactive) | –
CCOC(=O)C1=CC[C@@H](c2ccccc2)N(S(=O)(=O)c2ccc(C)cc2)[C@H]1c1ccc(CC)cc1 | -1.73% (inactive) | –
CC[C@@H](C)[C@H](NC(=O)CCc1c(C)c2cc3c4c(oc3c(C)c2oc1=O)CCCC4)C(=O)O | -24% (inactive) | –
Cc1cccc(C)c1NC(=S)N1CCCCCC1 | -6.23% (inactive) | –
c1ccc(Cc2c(-c3ccco3)nc3c4ccccc4ccn23)cc1 | -8.74% (inactive) | –
C[C@H]1CN([C@@H](C)CO)S(=O)(=O)c2ccc(-c3cccc(F)c3)cc2O[C@@H]1CN(C)C | 2.78% (inactive) | –
O=C(CNc1ccc(F)cc1F)NC(=O)NCc1ccco1 | -20.1% (inactive) | –
Cc1cc(C(=O)COC(=O)c2cccs2)c(C)n1-c1c(C)n(C)n(-c2ccccc2)c1=O | – | 29.9 µM (active)
CC1(C)OC(=O)C2=C(C[C@@H](C3CC3)O[C@H]2c2ccc(Cl)cc2)O1 | -2.8% (inactive) | –
COc1ccc(C2CC(c3cccs3)=NN2C(=O)CCC(=O)O)cc1OC (stereo not drawn) | – | 23.8 µM (active)
O=[N+]([O-])c1cccc2ncccc12 | – | 3.77 µM (active)
CCOC(=O)N1CCN(C(=O)C[C@@H]2C[C@@]3(C(=O)OC)CC(C)(C)CC=C3N(Cc3ccco3)C2=O)CC1 | 2.41% (inactive) | –
Cn1c(=O)[nH]c(=O)c2c1nc(N(CCO)Cc1ccccc1)n2Cc1ccccc1Cl | -7.01% (inactive) | –
